Measured values reported in PubChem BioAssay (NCI).
About 79,000 compounds went through this panel and 15% of them were active in at least one assay; those are over-represented in the sample as a whole. The source made the active and inactive calls. No stated cut-off is given here; in the data, active means growth inhibition above about 70%; inactive means the rest.

What was measured:
[1] = NCI Yeast Anticancer Drug Screen. Data for the rad52 strain (AID 147);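 further: 0% = growth of vehicle-treated control cultures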; settings: S. cerevisiae rad52 mutant growth inhibition, hits give high values
Procedure, shortened: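 The repair-mutant yeast strain was incubated with compounds, then growth was read and inhibition derived relative to vehicle.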

[2] = NCI Yeast Anticancer Drug Screen. Data for the wt1 strain (AID 149);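 further: 0% = growth of vehicle-treated wt1 cultures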; settings: S. cerevisiae wt1 strain (SPY 50644) growth inhibition, hits give high values
Procedure, shortened: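 Using yeast strain wt1, compound-induced growth inhibition was determined against vehicle-treated cultures.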

[3] = NCI Yeast Anticancer Drug Screen. Data for the rad50EPP+ strain (AID 151);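 further: 0% = growth of vehicle-treated control cultures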; settings: S. cerevisiae rad50 mutant strain, hits give high values
Procedure, shortened: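 Vehicle-normalised growth inhibition; rad50EPP+ yeast strain, altered in DNA damage repair, compound-treated.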

[4] = NCI Yeast Anticancer Drug Screen. Data for the mgt1 strain (AID 153); settings: S. cerevisiae mgt1 mutant growth inhibition, hits give high values
Procedure, shortened: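 Vehicle-normalized growth inhibition is determined in mgt1 yeast, a strain selected for a defined alteration in DNA repair or cell cycle control.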

[5] = NCI Yeast Anticancer Drug Screen. Data for the rad50 strain (AID 155);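 further: 0% = growth of vehicle-only cultures of the same strain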; settings: S. cerevisiae rad50 strain growth inhibition, hits give high values
Procedure, shortened: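 Relative growth inhibition (compound vs vehicle) was measured in yeast with a defined repair-gene alteration.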

[6] = NCI Yeast Anticancer Drug Screen. Data for the mec2-1 strain (AID 157); settings: S. cerevisiae mec2-1 strain, hits give high values
Procedure, shortened: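 Mutant yeast (mec2-1) grown with compound; growth inhibition relative to vehicle control reported.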

[7] = NCI Yeast Anticancer Drug Screen. Data for the rad14 strain (AID 159);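 further: 0% = growth of vehicle-treated control cultures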; settings: S. cerevisiae rad14 strain growth inhibition, hits give high values
Procedure, shortened: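 Screen for anticancer potential: a yeast strain altered in DNA damage repair is grown with compound, and reduced growth is quantified against vehicle controls.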

[8] = NCI Yeast Anticancer Drug Screen. Data for the sgs1 mgt1 strain (AID 161);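 further: 0% = growth of cultures given vehicle only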; settings: S. cerevisiae sgs1 mgt1 strain, hits give high values
Procedure, shortened: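 Yeast cells carrying a defined DNA-repair defect were exposed to test compounds. Growth inhibition was measured relative to vehicle-treated controls.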

[9] = NCI Yeast Anticancer Drug Screen. Data for the CLN2oe strain (AID 163);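 further: 0% = growth of vehicle-only control cultures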; settings: S. cerevisiae CLN2oe strain, hits give high values
Procedure, shortened: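 Compounds are applied to yeast harbouring a defined cell-cycle control change; reduced growth compared with vehicle-treated controls gives the value.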

[10] = NCI Yeast Anticancer Drug Screen. Data for the cln2 rad14 strain (AID 165);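 further: 0% = growth equal to vehicle treated cultures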; settings: S. cerevisiae cln2 rad14 strain, hits give high values
Procedure, shortened: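 Readout is yeast growth inhibition versus vehicle-treated controls, using a strain with cln2 and rad14 alterations exposed to compound.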

[11] = NCI Yeast Anticancer Drug Screen. Data for the bub3 strain (AID 167); settings: S. cerevisiae bub3 mutant strain, hits give high values
Procedure, shortened: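 Screening used yeast with an engineered genetic alteration affecting cell cycle control. Compound-exposed cultures were compared with vehicle cultures, and reduced growth was taken as inhibition.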

[12] = NCI Yeast Anticancer Drug Screen. Data for the wt2 strain (AID 169);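 further: 0% = growth of vehicle-treated yeast cultures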; settings: S. cerevisiae wt2 strain growth inhibition, hits give high values
Procedure, shortened: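 Against vehicle-treated controls, the growth of yeast exposed to each compound was compared, and the inhibition was recorded.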

[13] = NCI Yeast Anticancer Drug Screen. Data for the mlh1 strain (AID 171);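 further: 0% = growth of vehicle-treated control cultures of the same strain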; settings: S. cerevisiae mlh1 strain growth inhibition, hits give high values
Procedure, shortened: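 Measured: yeast growth. Reference: vehicle-treated controls. Organism: strain with a defined alteration affecting DNA damage repair or cell cycle control, treated with compound.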

[14] = NCI Yeast Anticancer Drug Screen. Data for the sgs1 strain (AID 173);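 further: 0% = growth of vehicle-only control cultures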; settings: S. cerevisiae sgs1 mutant, hits give high values
Procedure, shortened: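 Each compound was added to cultures of the altered yeast strain. Growth was recorded, and inhibition was derived by comparison with vehicle controls.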

[15] = NCI Yeast Anticancer Drug Screen. Data for the mlh1 rad18 strain (AID 175); settings: S. cerevisiae mlh1 rad18 strain growth inhibition, hits give high values
Procedure, shortened: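 Genetically defined yeast (DNA repair-deficient) exposed to compounds; growth inhibition determined relative to vehicle.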

[16] = NCI Yeast Anticancer Drug Screen. Data for the rad18 strain (AID 177); settings: S. cerevisiae rad18 mutant growth inhibition, hits give high values
Procedure, shortened: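 Vehicle-treated cultures served as the baseline for scoring compound-induced growth inhibition in DNA-repair-mutant yeast.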

[17] = at 5.0 µM (retest, dose inferred, filed as 0.5)
[18] = at 50.0 µM (retest, dose inferred, filed as 5.0)

Measured: growth inhibition

CCC[CH2][Sn]([CH2]CCC)([CH2]CCC)/[C](=C/[Si](C)(C)c1ccccc1)c1ccc2c(c1)OCO2
active: [1]; at 11.0 µM 92% | [1]; at 33.0 µM 90% | [1]; at 100.0 µM 87% | [2]; at 11.0 µM 94% | [2]; at 33.0 µM 92% | [2]; at 100.0 µM 89% | [3]; at 100.0 µM 74% | [4]; at 11.0 µM 95% | [4]; at 33.0 µM 92% | [4]; at 100.0 µM 93% | [5]; at 3.7 µM 72% | [5]; at 11.0 µM 89% | [5]; at 33.0 µM 87% | [5]; at 50.0 µM 91.2% | [5]; at 100.0 µM 87% | [6]; at 11.0 µM 94% | [6]; at 33.0 µM 92% | [6]; at 50.0 µM 93.7% | [6]; at 100.0 µM 91% | [7]; at 11.0 µM 95% | [7]; at 33.0 µM 93% | [7]; at 100.0 µM 93% | [8]; [17] 75% | [8]; [18] 75% | [8]; at 50.0 µM 91.8% | [9]; at 11.0 µM 92% | [9]; at 33.0 µM 89% | [9]; at 100.0 µM 84% | [10]; at 50.0 µM 91.3% | [11]; at 11.0 µM 93% | [11]; at 33.0 µM 89% | [11]; at 50.0 µM 92% | [11]; at 100.0 µM 89% | [12]; at 11.0 µM 95% | [12]; at 33.0 µM 92% | [12]; at 100.0 µM 93% | [13]; at 11.0 µM 93% | [13]; at 33.0 µM 92% | [13]; at 100.0 µM 91% | [14]; at 11.0 µM 94% | [14]; at 33.0 µM 90% | [14]; at 100.0 µM 90% | [15]; at 50.0 µM 89%
inactive: [1]; at 1.2 µM 11% | [1]; at 3.7 µM 48% | [2]; at 1.2 µM 3% | [2]; at 3.7 µM 15% | [3]; at 1.2 µM 6% | [3]; at 3.7 µM 17% | [3]; at 11.0 µM 33% | [3]; at 33.0 µM 66% | [4]; at 1.2 µM 0% | [4]; at 3.7 µM 26% | [5]; at 1.2 µM 13% | [5]; [17] 67% | [5]; [18] 67% | [6]; at 1.2 µM -1% | [6]; at 3.7 µM 17% | [6]; [17] 27% | [6]; [18] 27% | [7]; at 1.2 µM 1% | [7]; at 3.7 µM 24% | [9]; at 1.2 µM -5% | [9]; at 3.7 µM 4% | [10]; [17] 7% | [10]; [18] 7% | [11]; at 1.2 µM -2% | [11]; at 3.7 µM 10% | [11]; [17] 14% | [11]; [18] 14% | [12]; at 1.2 µM 0% | [12]; at 3.7 µM 35% | [13]; at 1.2 µM 7% | [13]; at 3.7 µM 47% | [14]; at 1.2 µM 1% | [14]; at 3.7 µM 44% | [15]; [17] 44% | [15]; [18] 44%

CCC1(O)C(=O)OCc2c1cc1n(c2=O)Cc2cc3c(N)cccc3nc2-1 (stereo unspecified)
active: [5]; [18] 79%
inactive: [1]; at 1.2 µM -21% | [1]; at 3.7 µM 31% | [1]; at 11.0 µM 53% | [1]; at 33.0 µM 57% | [1]; at 100.0 µM 54% | [2]; at 1.2 µM -22% | [2]; at 3.7 µM -14% | [2]; at 11.0 µM -26% | [2]; at 33.0 µM -24% | [2]; at 100.0 µM -16% | [3]; at 1.2 µM -12% | [3]; at 3.7 µM 7% | [3]; at 11.0 µM -8% | [3]; at 33.0 µM 10% | [3]; at 100.0 µM -8% | [4]; at 1.2 µM -12% | [4]; at 3.7 µM -15% | [4]; at 11.0 µM 3% | [4]; at 33.0 µM -5% | [4]; at 100.0 µM -31% | [5]; at 1.2 µM 11% | [5]; at 3.7 µM 38% | [5]; [17] 58% | [5]; at 11.0 µM 64% | [5]; at 33.0 µM 68% | [5]; at 50.0 µM 56.5% | [5]; at 100.0 µM 60% | [6]; at 1.2 µM -22% | [6]; at 3.7 µM -5% | [6]; [17] 7% | [6]; at 11.0 µM -12% | [6]; at 33.0 µM -18% | [6]; [18] 12% | [6]; at 50.0 µM -0.85% | [6]; at 100.0 µM -35% | [7]; at 1.2 µM -10% | [7]; at 3.7 µM -10% | [7]; at 11.0 µM -19% | [7]; at 33.0 µM -17% | [7]; at 100.0 µM -23% | [8]; [17] 24% | [8]; [18] 19% | [8]; at 50.0 µM -2.35% | [9]; at 1.2 µM -8% | [9]; at 3.7 µM -15% | [9]; at 11.0 µM -33% | [9]; at 33.0 µM -34% | [9]; at 100.0 µM -41% | [10]; [17] 21% | [10]; [18] 14% | [10]; at 50.0 µM -6.95% | [11]; at 1.2 µM -37% | [11]; at 3.7 µM -28% | [11]; [17] 14% | [11]; at 11.0 µM -34% | [11]; at 33.0 µM -47% | [11]; [18] 6% | [11]; at 50.0 µM -9.3% | [11]; at 100.0 µM -33% | [12]; at 1.2 µM -16% | [12]; at 3.7 µM -18% | [12]; at 11.0 µM -17% | [12]; at 33.0 µM -30% | [12]; at 100.0 µM -38% | [13]; at 1.2 µM -23% | [13]; at 3.7 µM -22% | [13]; at 11.0 µM -11% | [13]; at 33.0 µM -34% | [13]; at 100.0 µM -44% | [14]; at 1.2 µM -19% | [14]; at 3.7 µM -7% | [14]; at 11.0 µM 0% | [14]; at 33.0 µM 6% | [14]; at 100.0 µM 7% | [15]; [17] 16% | [15]; [18] 16% | [15]; at 50.0 µM -65.3% | [16]; at 1.2 µM -42% | [16]; at 3.7 µM -37% | [16]; at 11.0 µM -31% | [16]; at 33.0 µM -26% | [16]; at 100.0 µM -48%
